# Data reported in PubChem BioAssay (NCATS).
# Results filed as inconclusive are left out. A call without a number means that no potency is given here. Activity calls are given as the source filed them. Unless noted, calls follow the shape of the dose curve; as a rule, active = well fitted curve in the direction sought with a large enough effect; inconclusive = small, poorly fitted or top-dose-only effect, or another doubt; inactive = no such curve, though single readings can be large; an effect the other way counts as inactive or inconclusive. Where a SMILES comes first, the peptide text is derived from it.
# How the values were obtained:
# [1] = test system: Zika virus NS2B-NS3 protease; assay: Primary screen GU AMC qHTS for Zika virus inhibitors (AID 1347154); also: nearly all actives have a fitted effect of over 70% in size
# Summary of the method: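 Unlinked Zika NS2B hydrophilic domain/NS3 protease domain noncovalent complex (25 nM final) in 10 mM Tris-HCl pH 8.0, 0.01% Tween 20, with AMC peptide substrate. Fluorescence (ex 340, em 450 nm) change over 15 min, room temperature; percent inhibition fitted to 4-parameter Hill equation.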
# [2] = Primary qHTS for small molecule stabilizers of the endoplasmic reticulum resident proteome: Secreted ER Calcium Modulated Protein (SERCaMP) assay (AID 1508630)
# Summary of the method: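 The SH-SY5Y reporter protocol was run at 3 concentrations up to 38.3 uM (primary) or 11 concentrations (follow-up): 16 h compound, 100 nM thapsigargin for 4 h, then extracellular luciferase luminescence.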
# [3] = target: Cytochrome P450 1A2 (Homo sapiens) (UniProt P05177); assay: p450-cyp1a2 (AID 410; calls by dose curve; also: potency is read from the fitted curve at half-maximal effect)
# Sequence of Cytochrome P450 1A2 (Homo sapiens) (P05177 whole entry, looked up): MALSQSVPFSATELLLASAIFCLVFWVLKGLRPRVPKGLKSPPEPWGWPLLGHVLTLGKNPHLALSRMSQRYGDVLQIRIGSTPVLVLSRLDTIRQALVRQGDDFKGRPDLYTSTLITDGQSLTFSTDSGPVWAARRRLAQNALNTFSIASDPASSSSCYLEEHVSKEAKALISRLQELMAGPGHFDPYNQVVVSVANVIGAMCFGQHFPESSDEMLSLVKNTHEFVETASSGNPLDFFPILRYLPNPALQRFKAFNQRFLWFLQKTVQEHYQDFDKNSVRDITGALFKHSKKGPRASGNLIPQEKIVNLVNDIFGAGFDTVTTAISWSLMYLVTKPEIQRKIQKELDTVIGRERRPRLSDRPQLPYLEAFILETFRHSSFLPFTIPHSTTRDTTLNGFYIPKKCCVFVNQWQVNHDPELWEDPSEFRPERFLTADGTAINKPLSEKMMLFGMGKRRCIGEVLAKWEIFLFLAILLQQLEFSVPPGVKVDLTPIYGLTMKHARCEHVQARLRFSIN
# Summary of the method: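 O-Demethylation of luciferin 6' methyl ether by human CYP1A2 is monitored as luciferase luminescence. Substrate sits at Km (100uM); enzyme is 20nM. Values are scaled to 57 uM furafylline as maximal inhibition.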
# [4] = target: Glucocorticoid receptor (Homo sapiens) (UniProt P04150); assay: GR-GFP Redistribution (AID 450;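 active = compounds whose dose series gives a full or clear partial fitted curve of increased nuclear translocation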; also: potency is read from the fitted curve at half-maximal effect); conditions: U2OS GR-GFP nuclear translocation, laser cytometry, 2 h
# Sequence of Glucocorticoid receptor (Homo sapiens) (P04150 whole entry, looked up, the tested form may be a part): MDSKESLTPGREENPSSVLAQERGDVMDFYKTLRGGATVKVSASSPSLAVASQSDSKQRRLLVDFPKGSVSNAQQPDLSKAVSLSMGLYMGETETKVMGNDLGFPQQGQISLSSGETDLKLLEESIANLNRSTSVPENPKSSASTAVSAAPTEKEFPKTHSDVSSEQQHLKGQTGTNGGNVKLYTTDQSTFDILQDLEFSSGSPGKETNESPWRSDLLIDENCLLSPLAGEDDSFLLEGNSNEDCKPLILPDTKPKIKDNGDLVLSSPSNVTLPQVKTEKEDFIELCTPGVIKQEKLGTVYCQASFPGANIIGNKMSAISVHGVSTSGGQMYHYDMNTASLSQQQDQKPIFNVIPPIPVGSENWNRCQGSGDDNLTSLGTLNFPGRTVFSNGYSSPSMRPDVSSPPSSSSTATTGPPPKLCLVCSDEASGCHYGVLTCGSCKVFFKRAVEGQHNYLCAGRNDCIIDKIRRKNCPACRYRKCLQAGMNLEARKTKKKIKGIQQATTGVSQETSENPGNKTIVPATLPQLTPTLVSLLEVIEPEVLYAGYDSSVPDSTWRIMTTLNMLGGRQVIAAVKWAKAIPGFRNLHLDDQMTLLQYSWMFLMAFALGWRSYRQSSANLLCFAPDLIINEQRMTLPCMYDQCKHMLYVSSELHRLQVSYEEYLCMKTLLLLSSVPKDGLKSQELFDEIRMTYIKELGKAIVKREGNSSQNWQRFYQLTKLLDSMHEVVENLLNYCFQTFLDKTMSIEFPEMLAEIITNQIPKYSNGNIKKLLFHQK
# [5] = target: Glucocorticoid receptor (Homo sapiens) (UniProt P04150); assay: GR-EFC Redistribution (AID 451; calls by dose curve; also: potency is read from the fitted curve at half-maximal effect); conditions: CHO-K1 GR-EFC translocation, beta-gal luminescence, 2 h
# Summary of the method: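 CHO-K1 cells stably expressing nuclear-localized β-gal enzyme acceptor and GR fused C-terminally to the enzyme donor fragment; ligand-driven nuclear translocation restores β-gal by complementation. Compounds titrated up to 46 uM final, 2 h at 37 °C; luminescence read.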
# [6] = target: Mitogen-activated protein kinase 10 (Mus musculus) (UniProt Q61831); assay: JNK3 AlphaScreen Assay (AID 530; active = well fitted curve in either direction with a large enough effect, not every such curve was filed as active;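 also: kinase came from lysate of stimulated human HepG2 cells; signal reports phosphorylation of biotinylated GST-cJun 1-79 at Ser73 with 10 µM ATP; series mostly up to about 57 µM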)
# Summary of the method: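 Phosphorylation of biotinylated GST-cJun(1-79) at Ser73 is measured by AlphaScreen proximity luminescence. Enzyme is JNK3 in HepG2 lysates activated with interleukin-1beta and tumor necrosis factor alpha; ATP is 10 uM final.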
# [7] = target: Cytochrome P450 2C19 (Homo sapiens) (UniProt P33261); assay: qHTS Assay for Inhibitors and Substrates of Cytochrome P450 2C19 (AID 899); also: potency is read from the fitted curve at half-maximal effect; nearly all actives have a fitted effect of over 60% in size
# Sequence of Cytochrome P450 2C19 (Homo sapiens) (P33261 whole entry, looked up): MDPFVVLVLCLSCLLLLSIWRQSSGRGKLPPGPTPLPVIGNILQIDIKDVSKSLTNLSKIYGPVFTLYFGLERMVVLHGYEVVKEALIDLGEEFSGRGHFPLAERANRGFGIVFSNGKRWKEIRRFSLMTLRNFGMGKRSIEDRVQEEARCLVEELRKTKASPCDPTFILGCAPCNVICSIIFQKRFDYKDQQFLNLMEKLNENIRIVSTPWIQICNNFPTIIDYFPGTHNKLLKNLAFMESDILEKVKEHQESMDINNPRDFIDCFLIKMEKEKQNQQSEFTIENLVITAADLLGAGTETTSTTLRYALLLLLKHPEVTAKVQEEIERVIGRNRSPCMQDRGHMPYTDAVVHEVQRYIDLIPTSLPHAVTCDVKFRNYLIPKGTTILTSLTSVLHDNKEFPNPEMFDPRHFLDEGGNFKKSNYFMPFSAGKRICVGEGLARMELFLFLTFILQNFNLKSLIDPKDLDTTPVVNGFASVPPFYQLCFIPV
# Summary of the method: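 Human CYP2C19 (5nM) with Luciferin-H EGE at 10uM (its KM) in 50mM KPO4 was preincubated with compound for 10 min at 37C. NADPH regeneration started a 60 min 37C reaction. Luciferin was read by luminescence, normalized to 57uM ketoconazole.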
# [8] = target: DNA dC->dU-editing enzyme APOBEC-3G (Homo sapiens) (UniProt Q9HC16); assay: qHTS for inhibitors of Vif-A3G interactions: Validation (AID 588379)
# Sequence of DNA dC->dU-editing enzyme APOBEC-3G (Homo sapiens) (Q9HC16 whole entry, looked up): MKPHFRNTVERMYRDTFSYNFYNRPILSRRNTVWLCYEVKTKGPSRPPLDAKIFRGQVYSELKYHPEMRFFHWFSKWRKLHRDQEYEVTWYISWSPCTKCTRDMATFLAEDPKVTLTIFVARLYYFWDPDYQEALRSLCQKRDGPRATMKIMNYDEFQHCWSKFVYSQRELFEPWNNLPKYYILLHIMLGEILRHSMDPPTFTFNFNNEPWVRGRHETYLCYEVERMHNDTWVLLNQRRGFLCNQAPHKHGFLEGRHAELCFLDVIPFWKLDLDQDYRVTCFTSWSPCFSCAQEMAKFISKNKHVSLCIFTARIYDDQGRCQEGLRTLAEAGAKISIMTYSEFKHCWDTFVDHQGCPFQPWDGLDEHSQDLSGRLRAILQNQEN
# Summary of the method: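 Yellow fluorescence (Ex 488, Em 500-530) of Vif-coexpressing HeLa A3G-eYFP cells, scanned by Acumen cytometer, reports blocked A3G degradation. Cells plated at 700/well overnight at 37 deg C before compound addition, then a further overnight compound incubation at 37 deg C.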
# [9] = Confirmatory qHTS for small molecule stabilizers of the endoplasmic reticulum resident proteome: Secreted ER Calcium Modulated Protein (SERCaMP) assay (AID 1508628); also: series mostly up to about 76 µM; nearly all actives have a fitted effect of over 40% in size
# Summary of the method: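 Reporter secretion upon ER calcium depletion (100 nM thapsigargin, 4 h, 37C) is measured as medium luminescence with coelenterazine, after 16 h compound pretreatment of SH-SY5Y-GLuc-SERCaMP cells; primary at three concentrations up to 38.3 uM, follow-up at 11 (up to 76.6 uM).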
# [10] = target: 3',5'-cyclic-AMP phosphodiesterase 4B (Homo sapiens) (UniProt Q07343); assay: qHTS Assay for Inhibitors of PDE-IV (AID 607; active = well fitted activation curve with a large enough effect in the main read-out, with a control signal flat, not every such curve was filed as active)
# Sequence of 3',5'-cyclic-AMP phosphodiesterase 4B (Homo sapiens) (Q07343 whole entry, looked up): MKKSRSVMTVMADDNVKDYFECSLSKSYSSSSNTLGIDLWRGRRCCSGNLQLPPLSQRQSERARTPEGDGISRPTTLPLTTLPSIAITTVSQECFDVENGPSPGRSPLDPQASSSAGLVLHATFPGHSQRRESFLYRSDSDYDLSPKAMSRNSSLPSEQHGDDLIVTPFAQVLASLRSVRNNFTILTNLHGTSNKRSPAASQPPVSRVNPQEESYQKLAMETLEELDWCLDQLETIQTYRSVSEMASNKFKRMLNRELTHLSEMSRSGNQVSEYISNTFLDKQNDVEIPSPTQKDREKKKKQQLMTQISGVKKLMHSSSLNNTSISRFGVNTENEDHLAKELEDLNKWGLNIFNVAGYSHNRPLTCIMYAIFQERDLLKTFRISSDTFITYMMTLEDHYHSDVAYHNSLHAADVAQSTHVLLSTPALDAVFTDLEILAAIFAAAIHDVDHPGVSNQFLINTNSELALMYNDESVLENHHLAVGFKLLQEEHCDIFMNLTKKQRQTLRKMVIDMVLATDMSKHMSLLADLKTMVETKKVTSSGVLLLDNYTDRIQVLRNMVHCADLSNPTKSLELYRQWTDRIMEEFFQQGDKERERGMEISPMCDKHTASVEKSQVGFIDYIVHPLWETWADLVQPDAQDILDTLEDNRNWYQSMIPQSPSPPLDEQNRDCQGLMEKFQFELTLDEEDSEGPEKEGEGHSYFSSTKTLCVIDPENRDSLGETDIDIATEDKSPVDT
# Summary of the method: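 ACTOne HEK293 cells carry a modified cAMP-gated CNG channel and express endogenous PDE4; plated 1000 cells/well, compounds up to 22.9 uM final. Membrane-potential dye fluorescence (ex 535/em 590) was read; parental cells received 10 uM forskolin + 100 uM RO 20-1724.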
# [11] = target: Cytochrome P450 2D6 (Homo sapiens) (UniProt P10635); assay: qHTS Assay for Inhibitors and Substrates of Cytochrome P450 2D6 (AID 891); also: potency is read from the fitted curve at half-maximal effect; nearly all actives have a fitted effect of over 60% in size
# Sequence of Cytochrome P450 2D6 (Homo sapiens) (P10635 whole entry, looked up): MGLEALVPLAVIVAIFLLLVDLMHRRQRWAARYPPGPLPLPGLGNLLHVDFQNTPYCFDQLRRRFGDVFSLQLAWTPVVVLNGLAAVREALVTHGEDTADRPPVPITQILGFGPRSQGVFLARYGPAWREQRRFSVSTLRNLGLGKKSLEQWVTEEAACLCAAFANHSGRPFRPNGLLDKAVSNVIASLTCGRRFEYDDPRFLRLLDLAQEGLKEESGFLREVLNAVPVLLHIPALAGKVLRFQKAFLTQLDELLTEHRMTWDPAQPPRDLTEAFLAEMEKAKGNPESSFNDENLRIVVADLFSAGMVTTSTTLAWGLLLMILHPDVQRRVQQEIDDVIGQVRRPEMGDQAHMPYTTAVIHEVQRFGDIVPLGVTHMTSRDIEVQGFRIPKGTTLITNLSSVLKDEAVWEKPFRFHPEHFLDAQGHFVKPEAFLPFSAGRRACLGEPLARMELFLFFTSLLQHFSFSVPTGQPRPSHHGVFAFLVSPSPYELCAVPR
# Summary of the method: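 Luminescent read-out of luciferin formed by 5 nM human CYP2D6 demethylating 30 uM Luciferin-ME EGE (Km level) over 60 min at room temperature after NADPH regeneration addition. Data normalized to full inhibition by 1.43 uM quinidine.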
# [12] = target: Ubiquitin carboxyl-terminal hydrolase 1 (Homo sapiens) (UniProt O94782); assay: Inhibitors of USP1/UAF1: Pilot qHTS (AID 504865);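 also: rhodamine fluorescence freed from ubiquitin-rhodamine substrate followed over time; top concentration of the series differs between compounds; nearly all actives have a fitted effect of over 35% in size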
# Sequence of Ubiquitin carboxyl-terminal hydrolase 1 (Homo sapiens) (O94782 whole entry, looked up): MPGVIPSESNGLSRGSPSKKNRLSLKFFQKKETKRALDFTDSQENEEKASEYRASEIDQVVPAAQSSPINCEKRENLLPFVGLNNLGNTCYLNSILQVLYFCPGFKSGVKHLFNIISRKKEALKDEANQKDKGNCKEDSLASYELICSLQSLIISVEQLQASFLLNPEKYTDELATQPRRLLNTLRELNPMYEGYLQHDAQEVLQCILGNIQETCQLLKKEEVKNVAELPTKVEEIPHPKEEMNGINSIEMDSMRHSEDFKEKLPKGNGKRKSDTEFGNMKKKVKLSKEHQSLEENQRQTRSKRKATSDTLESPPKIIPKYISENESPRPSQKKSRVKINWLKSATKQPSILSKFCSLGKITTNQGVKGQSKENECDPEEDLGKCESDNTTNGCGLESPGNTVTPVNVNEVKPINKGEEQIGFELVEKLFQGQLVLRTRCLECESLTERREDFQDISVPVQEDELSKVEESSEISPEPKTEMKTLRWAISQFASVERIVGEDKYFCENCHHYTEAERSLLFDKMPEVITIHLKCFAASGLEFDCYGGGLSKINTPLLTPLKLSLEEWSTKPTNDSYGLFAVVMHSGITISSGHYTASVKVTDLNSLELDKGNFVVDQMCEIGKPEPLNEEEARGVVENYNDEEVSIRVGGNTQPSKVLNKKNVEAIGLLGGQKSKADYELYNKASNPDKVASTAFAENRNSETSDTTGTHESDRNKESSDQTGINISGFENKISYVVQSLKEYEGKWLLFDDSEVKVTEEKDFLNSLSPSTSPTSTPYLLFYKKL
# Summary of the method: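 USP1/UAF1 complex at 1 nM preincubated 15 min at room temperature with compound, then Ub-Rho substrate added at 150 nM final. Fluorescence (480/540 nm) read kinetically in 50 mM HEPES pH 7.8, 0.5 mM EDTA, 1 mM TCEP, 0.1 mg/ml BSA, 0.01% Tween-20.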
# [13] = Counterscreen qHTS for small molecule stabilizers of the endoplasmic reticulum resident proteome: GLuc-NoTag assay (AID 1508627); also: series mostly up to about 76 µM
# Summary of the method: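 Secreted GLuc lacking the SERCaMP modification is measured in SH-SY5Y cells exposed to compound for 19 h and then to thapsigargin (100 nM, 4 h) to deplete ER calcium; hits retested at 11 concentrations, up to 76.6 uM.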
compound,measurement,setting,value
C=C1C(=O)O[C@@H]2C[C@@H](C)[C@@H]3C=CC(=O)[C@@]3(C)[C@@H](O)[C@H]12,Potency,[1],inactive
same,Potency,[2],inactive
COc1cc(OC2CCN(C(C)=O)CC2)ccc1C(=O)N1CCC(N2C(=O)OCc3ccccc32)CC1,Potency,[1],inactive
same,Potency,[2],inactive
CCCC[C@H]1C(=O)O[C@H](C)[C@H](NC(=O)c2cccc(NC=O)c2OC)C(=O)O[C@@H](C)[C@@H]1OC(=O)CC(C)C,Potency,[1],inactive
same,Potency,[2],inactive
NC(=O)[C@@H]1CCCN1C(=O)[C@H](Cc1ccccc1)NC(=O)[C@@H]1CCCN1C(=O)[C@@H](N)Cc1ccc(O)cc1 (H-YPFP-NH2),"activity change, negative = inhibition",[1],12.8% [at 6.83 µM] (inactive)
same,"activity change, negative = inhibition",[2],-13.2% [at 3.88 µM] (inactive)
NCCc1cccc(O)c1,Potency,[1],inactive
same,Potency,[2],inactive
CCCCCCCCCCCCCCCCOC[C@H](COP(=O)([O-])OCC[N+](C)(C)C)OC(C)=O,"activity change, negative = inhibition",[1],-0.0514% [at 6.83 µM] (inactive)
same,"activity change, negative = inhibition",[2],-28.3% [at 3.88 µM] (inactive)
O=C(O)/C=C/CO,Potency,[1],inactive
same,Potency,[2],inactive
Cc1ccc2c(c1)Cc1c(C(=O)NC3CCCCC3)nn(-c3ccc(Cl)cc3Cl)c1-2,Potency,[1],inactive
same,Potency,[2],inactive
N[C@]1(C(=O)O)CC[C@@H](C(=O)O)C1 (racemic),Potency,[1],inactive
same,Potency,[2],inactive
COc1cccc2c1C13CC[N+]4(CC5CC5)CO[C@]1(CCC(=O)C3)C4C2,Potency,[1],inactive
same,Potency,[2],inactive
C/C=C1/C[N@@+]2(C)CC[C@]34C(=C(C=O)[C@H]1C[C@H]32)Nc1ccccc14,Potency,[1],inactive
same,Potency,[2],inactive
CSCC[C@H](NC(=O)[C@H](Cc1ccccc1)NC(=O)CNC(=O)CNC(=O)[C@@H](N)Cc1ccc(O)cc1)C(=O)O,"activity change, negative = inhibition",[1],-0.9% [at 6.83 µM] (inactive)
same,"activity change, negative = inhibition",[2],-26.7% [at 3.88 µM] (inactive)
CC(CN)CC(=O)O (stereo not given),Potency,[1],inactive
same,Potency,[2],inactive
CCc1cccc(CC)c1NC1=NCCN1,Potency,[1],inactive
same,Potency,[2],inactive
CN(C(=O)Cc1ccc(Cl)c(Cl)c1)[C@H](CN1CCCC1)c1ccccc1,Potency,[3],31.6 µM (active)
same,Potency,[4],> 46 µM (inactive)
same,Potency,[5],> 46 µM (inactive)
same,outcome,[6],inactive
same,Potency,[7],0.316 µM (active)
same,Potency,[8],inactive
same,Potency,[1],inactive
same,Potency,[9],inactive
same,Potency,[2],inactive
O[C@@H]1CCCN2C[C@@H](O)[C@@H](O)C12 (stereo not given in full),Potency,[1],inactive
same,Potency,[2],inactive
H-YGGFLRKYPK-OH,"activity change, negative = inhibition",[1],17.1% [at 6.83 µM] (inactive)
same,"activity change, negative = inhibition",[2],-17% [at 3.88 µM] (inactive)
C[C@H](NC(=O)[C@@H](N)Cc1ccc(O)cc1)C(=O)N[C@@H](Cc1ccccc1)C(=O)NCC(=O)N[C@@H](Cc1ccc(O)cc1)C(=O)N1CCC[C@H]1C(=O)N[C@@H](CO)C(N)=O,"activity change, negative = inhibition",[1],8.07% [at 6.83 µM] (inactive)
same,"activity change, negative = inhibition",[2],-16.9% [at 3.88 µM] (inactive)
CCCCCCC[n+]1ccc(-c2cc[n+](CCCCCCC)cc2)cc1,Potency,[5],> 46 µM (inactive)
same,Potency,[10],inactive
same,Potency,[11],7.94 µM (active)
same,Potency,[12],inactive
same,Potency,[8],inactive
same,Potency,[1],inactive
same,Potency,[13],inactive
